Experimental data taken from PubChem BioAssay (NCI).
This is part of a sample that, as a whole, favours compounds with a hit. Of some 79,000 tested, about 15% had one in any assay. A number with no mark means an inactive call. Activity calls are given as the source filed them. Rule as the data show it: active = growth inhibition above about 70%; inactive = the rest.

Test: NCI Yeast Anticancer Drug Screen. Data for the mgt1 strain (AID 153)
Details: S. cerevisiae mgt1 mutant growth inhibition, stronger effect = higher value
Description: Growth inhibition of yeast strains with defined genetic alterations is measured as a screen for potential anti-cancer activity. Selected strains with alterations in DNA damage repair or cell cycle control were exposed to compounds and growth inhibition was measured relative to vehicle treated controls. The strain used in this assay is mgt1

Compound	growth inhibition (at 1.2 µM) [%]	growth inhibition (at 3.7 µM) [%]	growth inhibition (at 11.0 µM)	growth inhibition (at 33.0 µM)	growth inhibition (at 100.0 µM)
O=C(Nn1c(-c2ccccc2)nc2ccccc2c1=O)c1ccc(Cl)cc1	-4	-19	-17%	50%	94% (active)
c1ccc(C2=NNC3c4ccccc4-c4ccccc4N3C2)cc1 (stereo not given)	-1	8	-4%	-2%	47%
CC1=NN(C(=O)CC(=O)N(C(=O)c2ccccc2)c2ccc(Cl)cc2)C(=O)C1N=Nc1ccc([N+](=O)[O-])cc1 (stereo not given)	0	7	35%	62%	71% (active)
O=C1c2ccc(O)cc2C(=O)c2c(O)ccc(O)c21	1	10	78% (active)	93% (active)	91% (active)
CCCCCCCCCCCCOC1C(COCCN2CCCC2)OC2OC(C)(C)OC21 (stereo not given)	3	2	97% (active)	98% (active)	98% (active)
O=C1c2ccccc2C(=O)C1C(c1ccc(F)cc1)C1C(=O)c2ccccc2C1=O	0	-11	-17%	5%	76% (active)
O=C(CSS(=O)(=O)O)c1ccccc1	-1	-3	-1%	2%	7%
CC(C)(C(=O)NN)c1ccccc1	4	10	22%	54%	90% (active)
